We go through 100 compounds from PubChem BioAssay AID1445 (SRMLSC, 2008).

Each structure is given as a SMILES string. Screen size: about 220,000 compounds; about 910 (0.41%) were called active.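 Rule for the calls: active = primary inhibition above the hit cutoff, then over 50% inhibition at one or more dose response concentrations (cut at about 23% in these data, passing the limit was not always enough); inconclusive = conflicting primary data, or primary hits not chosen for dose response; inactive = low primary inhibition, or under 50% at every dose.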 What follows is part of a selection rich in actives, with near analogues and random picks from the rest. Results with a measured potency or affinity are listed apart.

For the experiment, the target named is Aminopeptidase N (Plasmodium falciparum (isolate 3D7)) (UniProt O96935). The experiment is described as follows: P. falciparum M1AAP inhibitors, biochemical, fluorogenic H-Leu-NHMec substrate, 1536-well (AID 1445).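 Note: plate controls were DMSO full reaction for no effect and no enzyme background for full effect.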 Particulars: recombinant M1AAP, H-Leu-NHMec fluorogenic kinetic assay; at 30 µM, active compounds read high unless noted.
Chain of Aminopeptidase N (Plasmodium falciparum (isolate 3D7)) (O96935 whole entry, looked up): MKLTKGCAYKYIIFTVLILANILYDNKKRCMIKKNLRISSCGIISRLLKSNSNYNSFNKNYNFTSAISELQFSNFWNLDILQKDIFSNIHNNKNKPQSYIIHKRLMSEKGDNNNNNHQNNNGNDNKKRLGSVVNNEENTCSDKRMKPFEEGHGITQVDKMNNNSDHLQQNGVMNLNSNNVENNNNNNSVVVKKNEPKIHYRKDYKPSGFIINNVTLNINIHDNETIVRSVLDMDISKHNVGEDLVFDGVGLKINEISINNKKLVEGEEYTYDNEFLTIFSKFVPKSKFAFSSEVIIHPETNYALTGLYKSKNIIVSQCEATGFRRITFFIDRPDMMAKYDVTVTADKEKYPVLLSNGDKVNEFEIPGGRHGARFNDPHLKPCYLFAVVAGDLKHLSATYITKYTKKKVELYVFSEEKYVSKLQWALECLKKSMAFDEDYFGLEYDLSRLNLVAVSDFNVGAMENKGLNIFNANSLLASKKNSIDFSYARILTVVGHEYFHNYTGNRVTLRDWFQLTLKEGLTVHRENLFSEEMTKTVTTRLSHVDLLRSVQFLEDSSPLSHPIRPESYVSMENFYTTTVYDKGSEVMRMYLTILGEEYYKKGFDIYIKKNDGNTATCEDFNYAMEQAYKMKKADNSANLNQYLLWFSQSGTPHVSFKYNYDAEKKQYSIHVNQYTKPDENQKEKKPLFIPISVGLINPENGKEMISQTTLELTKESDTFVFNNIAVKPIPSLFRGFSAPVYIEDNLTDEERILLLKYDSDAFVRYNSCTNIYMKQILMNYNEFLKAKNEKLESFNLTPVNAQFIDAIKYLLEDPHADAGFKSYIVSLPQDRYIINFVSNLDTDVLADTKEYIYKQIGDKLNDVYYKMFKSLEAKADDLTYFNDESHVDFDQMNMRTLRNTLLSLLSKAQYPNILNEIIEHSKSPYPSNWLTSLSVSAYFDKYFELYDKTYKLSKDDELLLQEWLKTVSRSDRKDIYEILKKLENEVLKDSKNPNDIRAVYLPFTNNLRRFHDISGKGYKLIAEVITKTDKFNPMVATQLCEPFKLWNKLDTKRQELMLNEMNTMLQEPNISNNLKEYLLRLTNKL
As to `O=S(=O)(Nc1nc2ccc(S(=O)(=O)N3CCCC3)cc2s1)c1ccc(F)cc1`, the inhibition was 17.8% (inactive). As for `O=C1NC(c2ccccc2)=C(c2ccccc2)C1=O`, the figure is 18.7% (inactive); as for `COc1cc(/C=C2\SC(=S)N(NC(=O)c3cccnc3)C2=O)ccc1O`, 19.8% (inactive); as for `O=S(=O)(Nc1ccc(O)c(Sc2nc3ccccc3s2)c1)c1ccc(F)cc1`, 7.05% (inactive). On to `Cc1ccc(NC(=O)c2cc([N+](=O)[O-])ccc2N2CCCC2)cc1`, for which the inhibition is 9.65% (inactive).

For the compound `CN1C(=O)S/C(=C/c2ccccc2OCc2ccc(C(=O)O)cc2)C1=O`, the inhibition is 6.59% (inactive). As for `O=C(NCc1ccc2c(c1)OCO2)C1CCCN1C(=O)Nc1ccc(F)cc1` (stereo not given), the figure is 11.2% (inactive); as for `COC(=O)CCP(=O)(O)Cc1ccccc1CP(=O)(O)CCC(=O)OC`, 25.9% (active).

On to `CCOc1ccc(C(=O)N/N=C(/C)C2C(=O)c3ccccc3C2=O)cc1`, for which the inhibition was 4.51% (inactive). In the case of `COc1cccc(NC(=O)C2CCN(S(=O)(=O)c3ccc4c(c3)OCCO4)CC2)c1` it was 43% (active); in that of `O=C(Nc1scc(-c2ccccc2)c1C(=O)O)c1ccco1`, 13.6% (inactive); in that of `O=C(N/N=C/c1cc(Cl)cc(Cl)c1O)c1ccncc1`, 29.6% (inactive). With `CCN(CC)CCCN1C(=O)c2oc3ccccc3c(=O)c2C1c1cccs1` (stereo not given), the inhibition was 23.3% (active). In the case of `CCc1nnc(NS(=O)(=O)c2ccc(NC(=S)NC(=O)c3ccccc3)cc2)s1` it was 13.4% (inactive); in that of `CC1CCc2nc3ccc(S(=O)(=O)N4CCC(C(=O)NC5CCCC5)CC4)cc3c(C(=O)O)c2C1` (stereo not given), 23.4% (active). Consider `CCc1ccc2[nH]c(=O)c(CN(CCN(CC)CC)C(=O)NC3CCCCC3)cc2c1`, for which the inhibition was 6.76% (inactive). In the case of `CSC1=N/C(=C\c2ccc(Br)o2)C(=O)S1` it was 1.89% (inactive).

For the compound `COc1ccc2[nH]c(=O)c(NC(N)=S)nc2c1`, the inhibition was 16.1% (inactive). As for `CC(=O)Nc1ccccc1-c1nc2ccc(C(=O)N3CCN(c4ccccc4)CC3)cc2[nH]c1=O`, the figure is 28% (active); as for `CC(C)NS(=O)(=O)c1ccc(CCC(=O)NCc2cccnc2)cc1`, 3.94% (inactive). In the case of `COc1cc(/C=C/C(=O)O)cc(S(=O)(=O)Nc2ccccc2Cl)c1OC` it was 5.83% (inactive); in that of `Cc1nnc2ccc(N3CCOCC3)nn12`, 0.92% (inactive); in that of `CCOc1cccc(OCCOCCn2cnc3ccccc3c2=O)c1`, 0.65% (inactive). Take `CCCC1=[N+](CC)CCn2c(C)ccc21`: the inhibition was 47.2% (active). As for `Cc1ccc(-c2ccc(=O)n(CC(=O)Nc3cccc(C(=O)N4CCN(C)CC4)c3)n2)cc1`, the figure is 6.7% (inactive); as for `O=C1N[C@@H](Cc2ccccc2)C(=O)N1CCN1CCOCC1`, -7.62% (inactive); as for `O=C(Oc1c(Cl)cc(Cl)c2ccccc12)N1CCCC1`, 13.6% (inactive). As for `COC(=O)c1ccc(OC(=O)CCN2c3ccccc3Sc3ccccc32)cc1`, the figure is -4.42% (inactive); as for `O=C(O)c1ccc(-c2ccccn2)s1`, 0.37% (inactive). As for `O=C(NCCc1nc2ccccc2[nH]1)/C(=C/c1ccc2c(c1)OCO2)NC(=O)c1ccccc1Cl`, the figure is 4.92% (inactive); as for `COc1ccccc1NC(=O)CSc1nnc(-c2ccoc2C)n1CCc1ccccc1`, 24.7% (active). As to `CCn1c(SCC(=O)Nc2ccccc2C)nc2nc3c(cc2c1=O)COC(C)(C)C3`, the inhibition is 13.2% (inactive). As for `Cc1cccc(C(=O)NNC(=O)c2ccc(Cl)cc2)c1O`, the figure is 27.7% (active). As for `O=C(CN1CCC(C(=O)c2cccc(F)c2)CC1)NCc1cccs1`, the figure is 11.7% (inactive). In the case of `O=[N+]([O-])c1cc(C(F)(F)F)ccc1N/N=C/c1cc2ccccc2nc1Cl` it was -1.36% (inactive). As for `O=C1CS/C(=C/C(=O)c2ccccc2)N1`, the inhibition was 25.3% (active).

In the case of `CC(=O)Nc1scc(C)c1-c1nc2ccccc2s1`, the inhibition is 2.48% (inactive). In the case of `CCOC(=O)C1=C2NC(=O)c3ccccc3N2C(=O)C1` it was 7.37% (inactive); in that of `CCN(CC)CCCNC(=O)c1ccc(N2CCCCC2)c(NS(=O)(=O)c2ccc(C)cc2)c1`, -3.11% (inactive); in that of `O=C1Nc2ccccc2C1=Nc1ccc(S(=O)(=O)Nc2nccs2)cc1`, 9.76% (inactive). In the case of `COC(=O)N/N=C(\C)c1ccc(-n2ccnc2)cc1`, the inhibition was -0.5% (inactive). As for `COc1ccc(C2CC(c3c(-c4ccccc4)c4cc(Cl)ccc4[nH]c3=O)=NN2S(C)(=O)=O)cc1` (stereo not given), the inhibition was 2.82% (inactive). Regarding `Nc1c(C(=O)N2CCOCC2)sc(=S)n1-c1ccccc1`, the inhibition was 24.9% (active). On to `CCCCN(C)Cc1c(O)ccc2c(-c3ccccc3)cc(=O)oc12`, for which the inhibition was 3.86% (inactive). In the case of `O=C(Nc1ccccc1)Oc1ccccc1N1CCOCC1` it was 2.65% (inactive). In the case of `Cc1ccc(C(=O)Nc2nc(=O)n(C(=O)C3CC3)s2)cc1` it was 4.6% (inactive). In the case of `O=C(N/N=C/c1cc(Cl)ccc1O)c1ccc(Br)cc1` it was 22.2% (inactive); in that of `O=C(NCc1ccccc1)C1CCN(C(=O)NCc2ccccc2)CC1`, 17.5% (inactive).

With `COc1ccc(NC(=O)Nc2cccnc2)c(OC)c1`, the inhibition is 2.93% (inactive).

Take `C=CCOC(=O)C(=O)/C=C/c1csc2ccccc12`: the inhibition was 1.93% (inactive). In the case of `O=C(NN=C1CCCCCC1)NC1CCCCC1` it was -3.52% (inactive); in that of `CCN(CC)CCOC(=O)c1ccc(N/C=C(/C#N)c2nc(-c3ccc(OC)cc3)cs2)cc1`, 4.36% (inactive). On to `O=C(O)CCc1ccc(-c2ccccc2)n1NC(=O)c1ccco1`, for which the inhibition is 3.09% (inactive). As for `CCCNS(=O)(=O)c1ccc(OCC(=O)NCCC2=CCCCC2)cc1`, the figure is 7.1% (inactive).

On to `CCCn1cc(S(=O)(=O)CC(=O)N2CCc3ccccc32)c2ccccc21`, for which the inhibition was -2.1% (inactive).

Consider `Cc1cc2nc(N=C(N)N)nc(C)c2cc1C`, for which the inhibition was 9.31% (inactive). `Cc1ccc(-c2n[nH]c(=O)c3ccccc23)cc1N`: the inhibition is 12.6% (inactive).

For the compound `CCC(=O)NC(=S)Nc1c(C)cc(Br)cc1C`, the inhibition was 0.48% (inactive). As for `COc1ccc(NS(=O)(=O)c2ccc(C)cc2)c([N+](=O)[O-])c1`, the figure is 3.88% (inactive); as for `Cc1ccc(C(=O)ON=C2CCN(c3ccc([N+](=O)[O-])cc3)CC2)cc1`, 14.4% (inactive); as for `COc1ccc(NC(=O)CN2C(=O)c3ccccc3Sc3ccc(C(=O)N4CCOCC4)cc32)c(OC)c1`, 9.02% (inactive).

With `CCCCN(CC)Cc1c(O)ccc2c(-c3ccccc3)cc(=O)oc12`, the inhibition is 4.82% (inactive). In the case of `O=C1C(C2=NC(C(=O)O)C3C(=O)N(c4ccc(Cl)cc4)C(=O)C23)=C(O)c2ccccc21` (stereo not given) it was 25.7% (active); in that of `N/C(=N\OC(=O)CCCOc1ccccc1)c1ccc([N+](=O)[O-])cc1`, 6.54% (inactive).

As for `COc1ccc(C(=O)CC(=O)c2ccccc2O)cc1OC`, the inhibition is 2.33% (inactive). In the case of `O=C(COc1ccc(Cl)cc1)NNC(=O)c1cccnc1` it was 3.11% (inactive). Consider `COc1ccc(CN(C)CC(=O)Nc2ccccc2-c2ccccc2)c(OC)c1`, for which the inhibition is 6.36% (inactive). In the case of `Oc1ccc(N=Nc2n[nH]c(-c3ccc(Br)cc3)n2)cc1` it was 14.1% (inactive); in that of `COCCN(C(=O)CSc1nnc(Nc2ccccc2F)s1)c1c(N)n(Cc2ccccc2)c(=O)[nH]c1=O`, 3.95% (inactive); in that of `OC[C@H]1O[C@@H](n2cnc3c(Nc4ccccc4)ncnc32)[C@H](O)[C@@H]1O`, 0.67% (inactive). As for `CCOc1ccc(/C=C2\SC(=S)N(CCC(=O)O)C2=O)cc1`, the figure is 1.74% (inactive); as for `CCC(C)NC(=O)CSc1nc(-c2cccs2)cc(C(F)(F)F)n1` (stereo not given), 18.3% (inactive).

In the case of `O=C(O)C(Cc1ccccc1)N1C(=O)/C(=C/c2cccs2)SC1=S` (stereo not given), the inhibition is 11.1% (inactive).

Turning to `OC1CCN(c2ncnc3c2nnn3Cc2c(F)cccc2Cl)CC1`, the inhibition was -1.3% (inactive).

With `COCc1cc(C)nc(N/N=C/c2ccc(-c3ccc(C(=O)O)c(Cl)c3)o2)c1C#N`, the inhibition was 15.5% (inactive). As for `CC(C)CC(N=Cc1c(O)c2ccccc2oc1=O)C(=O)O` (stereo not given), the inhibition was 16.5% (inactive). In the case of `O=C(CCNC(=O)c1ccccc1)N=Nc1c(O)[nH]c2ccccc12` it was 14% (inactive); in that of `O=[N+]([O-])c1ccccc1/C=N/N1CCN(c2ccc(Cl)cc2)CC1`, 1.05% (inactive); in that of `O=C(Nc1cccs1)Nc1ccc(Br)cc1F`, 5.12% (inactive).

In the case of `O=C1c2ccccc2C(=O)N1c1nc2nccc(-c3ccccc3)n2n1`, the inhibition was -0.09% (inactive). In the case of `CCCOC(=O)c1c(-c2ccc(C)cc2C)csc1NC(=O)C1C2CCC(O2)C1C(=O)O` (stereo not given) it was -4.77% (inactive); in that of `COc1ccc(N=C2NC(=O)/C(=C/c3ccco3)S2)cc1`, 7.45% (inactive). As for `CCCS(=O)(=O)N1CCC(C(=O)c2cccc(C(F)(F)F)c2)CC1`, the figure is 23.4% (active); as for `O=C(N/N=C/c1ccc(-c2ccc([N+](=O)[O-])cc2)o1)C(O)c1ccccc1` (stereo not given), 18.2% (inactive); as for `C=CCn1c(SCC(=O)NC23CC4CC(CC(C4)C2)C3)nc2cc(C(=O)O)ccc2c1=O`, 2.59% (inactive). As for `O=C(O)c1ccc(-c2ncc[nH]2)cc1`, the inhibition is 2.64% (inactive). As for `CCOCc1nnc(NC(=O)c2ccc(NC(C)=O)cc2)s1`, the figure is 1.45% (inactive); as for `CCCn1c2c(c(O)c(C(=O)Nc3ncccc3O)c1=O)CCCC2`, 25.1% (active). As to `COc1cccc(/C=N\NC(=O)Cn2nnc3ccccc32)c1O`, the inhibition is 1.18% (inactive). With `O=C(NNC(=O)c1ccccc1Br)c1ccc(Cl)cc1`, the inhibition was -5.75% (inactive).

Consider `CCOc1cc(N2CCOCC2)c(OCC)cc1NC(=O)c1ccc(S(C)(=O)=O)cc1`, for which the inhibition is 9.02% (inactive). As for `O=C(COC(=O)c1ccc(NS(=O)(=O)c2cccs2)cc1O)Nc1nc2ccccc2s1`, the figure is 8.12% (inactive); as for `FC(F)(F)c1ccc(Oc2ccccc2Cl)nc1`, 2.42% (inactive). In the case of `CCCc1nnc(NC(=O)CN2CCN(C)CC2)s1` it was 5.59% (inactive); in that of `O=C(NCc1cccs1)C1CCC(CNS(=O)(=O)c2ccc(Br)s2)CC1` (stereo not given), -4.74% (inactive). Regarding `Cc1cc(C)nc(SCC(=O)N/N=C/c2cccn2-c2ccc(O)cc2)n1`, the inhibition was 8.99% (inactive). On to `O=c1[nH]c(CN2CCN(c3ccccc3Cl)CC2)nc2ccsc12`, for which the inhibition was 6.37% (inactive). In the case of `CCOC(=O)C1=C(c2ccccc2)Nc2ncnn2C1c1ccc(OC)c(OC)c1OC` (stereo not given) it was -1.38% (inactive); in that of `Cc1ccc(S(=O)(=O)Nc2ccc3oc(=O)sc3c2)c(C)c1`, 21.7% (inactive).

As for `O=C(CNC(=O)c1ccncc1)N/N=C/c1ccc(Br)cc1`, the inhibition is 7.31% (inactive).
